These results are taken from PubChem BioAssay AID651656 (NMMLSC, 2012).

Structures are written as SMILES. Values without a mark were called inactive.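 The calls were made as follows: active = viability at the highest tested concentration below 50%; inactive = the rest.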

A short description of the assay: viability loss, K562-ABCB6 cells – cell-based, CellTiter-Glo luminescence, PowderSet01 powders, cytotoxicity control for ABCB6 inhibitor project, dose response (AID 651656). The following applies: 18 h; series mostly up to 100 µM; viability: at the top concentration. For orientation: Cellular ATP, detected with luciferase, serves as a proxy for viable cell number.
One may read the viability as the share of living cells, or the viability signal relative to a control. With `CCc1ccc(NC(=O)c2nc(S(=O)(=O)Cc3ccccc3)ncc2Cl)cc1`, the “viability” value was 72.5%.

For the compound `CCOc1ccccc1NC(=O)c1nc(S(=O)(=O)Cc2cccc(C)c2)ncc1Cl`, the “viability” value is 65.6%. As for `CC(=O)Nc1ccc(NC(=O)c2nc(S(=O)(=O)Cc3ccccc3)ncc2Cl)cc1`, the figure is 83.2%. The value for `CC(=O)Nc1ccc(NC(=O)c2nc(S(=O)(=O)Cc3cccc(C)c3)ncc2Cl)cc1` was 63.3%.
